These results are taken from PubChem BioAssay AID2279 (Southern Research Specialized Biocontainment Screening …, 2010).

Each structure is given as a SMILES string. Results with a measured potency or affinity are listed apart. Values without a mark were called inactive. The rule behind the calls is not given here.

This assay in a line: HIV-1 Env-mediated cell fusion inhibitors, dose response, CCR5-tropic Env (AID 2279). To be noted: CCR5-tropic HIV-1 Env, reporter read-out; series mostly up to 50 µM; inhibition: at the top concentration.
In the case of `Cc1ccc(-c2cc(C(=O)Nc3ccc(S(=O)(=O)Nc4onc(C)c4C)cc3)c3ccccc3n2)cc1`, the “inhibition” value is -9.23%.
As for `COc1cc(/C=C2\C(=N)N3N=C(S(C)(=O)=O)SC3=NC2=O)cc(OC)c1OCCOc1ccccc1C`, the figure is 6.64%; as for `COc1cc(/C=C2/SC(=S)N(Cc3ccccc3)C2=O)ccc1OCC(=O)O`, 23.6%.
As for `Cc1ccc(/C=C2\SC(=S)N(CCCC(=O)Nc3ccccc3C(=O)O)C2=O)cc1`, the figure is 29.7%.
As to `O=C1NN(c2ccc(Cl)c(Cl)c2)C(=O)/C1=C/c1cccc(OC(=O)c2cccs2)c1`, the “inhibition” value was 16.1%.
As for `Cc1c(CCC(=O)O)c(=O)oc2c(C)c3occ(-c4ccc(Br)cc4)c3cc12`, the figure is 4.8%; as for `Oc1c(Br)cc(Br)c(/C=N/n2c(-c3ccccc3)n[nH]c2=S)c1Br`, 21.4%.
As for `CCOC(=O)C1=C(C)N=c2s/c(=C\c3ccc(OCC(=O)O)c(OC)c3)c(=O)n2C1c1ccc(OC)cc1` (stereo not given), the figure is -3.5%; as for `CCc1nnc(NS(=O)(=O)c2ccc(NC(=S)NC(=O)/C=C/c3ccc(C(C)C)cc3)cc2)s1`, 37.6%; as for `Cc1ccc(NC(=O)COc2cccc(/C=C3\SC(=S)N(CCC(=O)O)C3=O)c2)cc1Cl`, 14.1%.
As for `Cc1cc(/C=c2\sc3nc4ccccc4n3c2=O)c(C)n1-c1ccc(C(=O)O)cc1`, the figure is 34.4%; as for `O=C(CCN1C(=O)/C(=C/c2ccco2)SC1=S)Nc1ccc(C(=O)O)c(O)c1`, 6.17%; as for `CN1C(=O)/C(=C/c2ccc(C(=O)Nc3ccc(O)cc3C(=O)O)cc2)SC1=S`, 4.53%.
`CCCCCOc1ccc(C2C(C(=O)c3ccc(C)o3)=C(O)C(=O)N2c2cc(C)on2)cc1` (stereo not given): the “inhibition” value was 37.2%.
In the case of `O=C(O)C(c1ccccc1)N1C(=O)/C(=C\c2ccc(O)c(O)c2)SC1=S` (stereo not given), the “inhibition” value is -7.75%.
As for `O=C(Nc1cc(C(=O)Nc2ccccc2C(=O)O)cc(C(=O)Nc2ccccc2C(=O)O)c1)c1ccccc1`, the figure is 15.2%; as for `Cc1ccc(S(=O)(=O)Oc2ccc(/C=C3\C(=N)N4N=C(S(C)(=O)=O)SC4=NC3=O)cc2)cc1`, -3.81%; as for `N=C1/C(=C/c2ccc(-c3cccc(C(=O)O)c3)o2)C(=O)N=C2SC=C(c3ccccc3)N12`, 30.6%.
As for `COc1ccc(N=C2S/C(=C\c3ccc(OCC(=O)O)cc3)C(=O)N2CCc2c[nH]c3ccccc23)cc1`, the figure is 22.9%; as for `O=C(CCN1C(=O)/C(=C\c2ccccc2F)SC1=S)Nc1ccc(C(=O)O)c(O)c1`, 9.96%; as for `Cc1ccccc1N=C1NC(=O)/C(=C/c2cccn2-c2cccc(C(=O)O)c2)S1`, -7.38%.
As for `Cc1c(Cl)cccc1NS(=O)(=O)c1ccc2c(c1)C1C=CCC1C(c1ccc(C(=O)O)cc1)N2` (stereo not given), the figure is 39.9%; as for `Cc1cc(C)c2nc(N3C(=O)C(O)=C(C(=O)c4ccco4)C3c3ccco3)sc2c1` (stereo not given), 22.3%.
For `CCc1ccc(N=C2NC(=O)/C(=C/c3cc(Br)c(OCC(=O)O)c(OC)c3)S2)cc1`, the “inhibition” value was -9.37%.
As for `CCS(=O)(=O)C1=NN2C(=N)/C(=C\c3ccc(OCCOc4cccc(OC)c4)c(OC)c3)C(=O)N=C2S1`, the figure is 6.77%.
Turning to `CS(=O)(=O)C1=NSC2=NC(=O)/C(=C\c3ccc(OC(=O)c4ccco4)c(Br)c3)C(=N)N21`, the “inhibition” value is 16.8%.
With `Cc1ccc(NS(=O)(=O)c2ccc(N/N=C/c3ccccc3OCC(=O)O)c([N+](=O)[O-])c2)c(C)c1`, the “inhibition” value is -0.66%.
Consider `CC(c1ccccc1)N1C(=O)c2ccc(C(=O)Nc3ccc(Br)cc3C(=O)O)cc2C1=O` (stereo not given), for which the “inhibition” value is 1.67%.
As for `O=C1NN(c2ccc(Cl)c(Cl)c2)C(=O)/C1=C/c1ccc(-c2ccccc2C(=O)O)o1`, the “inhibition” value is -10.8%.
As for `CC(c1ccccc1)N1C(=O)c2ccc(C(=O)Nc3ccccc3C(=O)O)cc2C1=O` (stereo not given), the figure is 3.54%; as for `N#Cc1c(SCC(=O)Nc2nc3ccc(Br)cc3s2)sc2c(O)cc(=O)[nH]c12`, -35.2%.
As for `N#Cc1c(-c2cccs2)nc(SCc2ccc(Cl)cc2)[nH]c1=O`, the figure is 17.8%; as for `O=C(O)CSc1cc(C(=O)c2ccccc2O)cn2c(=O)c3c4c(sc3nc12)CCCC4`, -1.15%; as for `O=C(O)c1cc(N2N=C(C(F)(F)F)/C(=C/C=C/c3ccco3)C2=O)ccc1Cl`, 17.9%.
As for `Cc1ccc(C)c(S(=O)(=O)/N=C2\C=C(NS(=O)(=O)c3ccccc3)C(=O)c3ccccc32)c1`, the figure is 32.6%.

As usually defined, the inhibition is the relative decrease from the control value, in per cent.
